Sampled rows, rich in hits. Any-hit rate of the full collection: about 2.3%.
Mcl1-Noxa inh: disrupts binding of human Mcl-1 to Noxa peptide; AID 1022; TR-FRET Mcl-1/Noxa peptide binding, 2 h; inhibition, % at 21.7 µM; Q07820; actives 1.5% (n = 220,000);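 active means compounds that cut the protein-peptide binding signal by more than 50% relative to plate controls in a single-dose test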;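 further: His-tagged Mcl-1 with rhodamine Noxa BH3 peptide and terbium anti-His antibody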
Target sequence (Q07820 whole entry, looked up): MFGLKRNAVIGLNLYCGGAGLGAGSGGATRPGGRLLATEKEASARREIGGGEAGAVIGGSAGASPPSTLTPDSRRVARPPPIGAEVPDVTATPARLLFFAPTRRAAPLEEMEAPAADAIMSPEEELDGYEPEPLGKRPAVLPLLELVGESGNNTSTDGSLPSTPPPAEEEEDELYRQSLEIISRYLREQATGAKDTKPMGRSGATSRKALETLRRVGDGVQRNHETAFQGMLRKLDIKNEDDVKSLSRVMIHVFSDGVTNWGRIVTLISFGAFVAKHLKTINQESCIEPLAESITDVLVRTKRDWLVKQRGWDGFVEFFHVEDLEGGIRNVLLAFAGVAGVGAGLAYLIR
BCLXL inh: inhibitors of human Bcl-xL. Q07817. GST-Bcl-xL / FITC-Bim BH3 peptide fluorescence polarization. inhibition, % at 10.9 µM. actives 0.7% (n = 320,000);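 active means inhibition above the mean of all tested compounds plus 3 SD, cutoff set per campaign, cut at about 30% in these data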;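 further: inhibitors lower millipolarization by displacing the labeled peptide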
Target sequence (Q07817 whole entry, looked up): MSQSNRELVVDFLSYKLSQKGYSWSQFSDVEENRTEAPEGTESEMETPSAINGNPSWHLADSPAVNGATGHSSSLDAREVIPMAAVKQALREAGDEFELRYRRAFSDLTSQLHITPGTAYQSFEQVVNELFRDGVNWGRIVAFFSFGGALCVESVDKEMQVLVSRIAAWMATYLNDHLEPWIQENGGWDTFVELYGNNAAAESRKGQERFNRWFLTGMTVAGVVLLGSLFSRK
Bim-Mcl-1: inhibitors of Bim-Mcl-1 interaction, human. Bead-based flow cytometry, Bim peptide-Mcl-1 binding. inhibition, % at 10 µM. actives 0.1% (n = 190,000); in the data active means inhibition above about 40%
Mcl1-Bid inh: Mcl-1/Bid interaction inhibition; Q07820; TR-FRET Mcl-1/Bid-Dy647 peptide binding, 1536-well; inhibition, % at 21.7 µM; actives 0.97% (n = 220,000);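 active means compounds that cut the binding signal by more than half at the single screening dose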;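 further: His-tagged Mcl-1 with europium anti-His antibody binding Bid BH3 peptide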
MCL1 BIM primary: disrupts human MCL1 binding to BIM-BH3 peptide | Q07820 | inhibition, % at 10.9 µM | GST-MCL1 / FITC-Bim-BH3 fluorescence polarization | AID 2057 | actives 0.68% (n = 320,000);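 active means inhibition above the mean inhibition of all tested compounds plus 3 SD, set per campaign, cut at about 40% in these data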;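 further: higher means more loss of mP so more displacement of Bim peptide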
GLD-1 RNA inh: GLD-1-TGE RNA interaction inhibition (C. elegans); Q17339; purified GLD-1 + fluorescein TGE RNA, fluorescence polarization; inhibition, % at 5.96 µM; actives 0.44% (n = 320,000);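 active means percent inhibition above a per-plate cutoff, the plate mean of test compounds plus 3 SD, cut at about 30% in these data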
A number is an active result; – = inactive; · = not tested or not shown.

SMILES	Mcl1-Noxa inh	BCLXL inh	Bim-Mcl-1	Mcl1-Bid inh	MCL1 BIM primary	GLD-1 RNA inh
COc1cc2c(cc1NC(=S)NC(=O)/C=C/c1ccc(OC)c(OC)c1)oc1ccccc12	–	·	–	62.2	·	·
CC(Sc1ccccc1)C(=O)NN=C1CCCCCC1 (stereo not drawn)	–	–	–	–	–	–
CN1CCc2c(sc3c2C(=O)NC(c2ccco2)N3)C1 (stereo not drawn)	–	37.6	–	–	–	–
Cc1ccc(-n2c3c(c(=O)[nH]c2=O)C(NS(=O)(=O)c2ccc(Cl)cc2)(C(F)(F)F)C(=O)N3)cc1 (stereo not drawn)	54	–	–	–	–	–
O=C(CN1CCCCC1)Nc1nnc(-c2ccc([N+](=O)[O-])cc2)s1	69.3	–	–	–	–	–
Cc1ccc(Nc2nnc(SCC(=O)NCc3ccco3)s2)cc1	53	·	–	–	·	·
O=C(N/N=C/c1ccc(-c2ccccc2[N+](=O)[O-])o1)c1cccnc1	–	–	–	–	–	–
CCN1CCN(C(c2cccs2)C(C)NC(=O)c2cccc(OC)c2OC)CC1 (stereo not drawn)	52	–	–	–	–	–
CC(C)(C)c1cc(C(=O)N/N=C/c2ccc(-c3ccccc3[N+](=O)[O-])o2)n[nH]1	·	47.8	·	·	42.3	75.4
O=C(/C=C\Nc1ccc(S(=O)(=O)Nc2ncccn2)cc1)c1cccc2ccccc12	–	–	·	96	–	–
Cc1cc(OCC(=O)NCC2CCC(C(=O)O)CC2)c2c(C)c(C)c(=O)oc2c1 (stereo not drawn)	·	–	·	·	–	–
Cc1nc(SCC(=O)N2CCN(c3ccccn3)CC2)c(C#N)c(C)c1C	·	·	·	·	·	–
O=C(CSc1nc2ccccc2o1)N/N=C/c1ccc(O)c(O)c1	–	–	·	–	–	–
Cc1cc(C(=O)O)c(C)n1-c1ccccc1	–	–	–	–	–	–
CC1=C([N+](=O)[O-])C(c2ccc3c(c2)OCO3)N(C)C(=O)N1C (stereo not drawn)	·	–	·	·	–	–
Cc1cc([N+](=O)[O-])nn1CC(=O)NCc1ccc(Cl)cc1	·	–	·	·	–	–
CC(C)NC(=O)c1ccc(COCC(F)(F)F)cc1	–	–	–	87	–	–
Cc1ccc(NC(=O)/C(=C\c2ccc([N+](=O)[O-])cc2)NC(=O)c2ccccc2)cc1	–	–	–	–	–	–
CCOC(=O)c1ccc(NC(=O)Oc2ccccc2)cc1	–	–	–	99.8	–	–
CCn1cc(C(=O)NNC(=O)c2ccc(Cl)cc2)c(=O)c2ccc(C)nc21	–	–	–	–	–	–
COc1cccc(C(=O)Nn2cnnc2)c1OC	·	–	·	·	–	–
Nc1nc(N)c2cc(Sc3ccc4ccccc4c3)ccc2n1	84	–	·	–	–	–
CCCOc1ccc(-c2c(C(=O)N/N=C(\C)c3cccs3)nnn2-c2nonc2N)cc1	·	–	·	·	–	–
CC(C)(C)C1=CC(=O)C(=O)C(C(C)(C)C)=C1	63	–	–	–	–	–
Cc1ccc(N(C)S(=O)(=O)c2cc3c(cc2C)NC(=O)CO3)cc1	·	–	·	·	–	–
SMILES	Mcl1-Noxa inh	BCLXL inh	Bim-Mcl-1	Mcl1-Bid inh	MCL1 BIM primary	GLD-1 RNA inh
O=C(CSc1cccc(C(F)(F)F)c1)Nc1ccc(N2CCOCC2)cc1	·	·	·	·	·	–
O=C(/C(=N/N=C/c1ccc(O)c(O)c1)c1ccccc1)c1ccccc1	51	–	–	–	–	–
COc1ccc(NC(=O)CSc2nccn2Cc2ccccc2)c(OC)c1	·	–	·	·	–	–
COc1cccc2c1C(=O)c1c(O)c3c(c(O)c1C2=O)C[C@@](O)(C(C)=O)C[C@@H]3O[C@H]1C[C@H](N)[C@H](O)[C@H](C)O1	–	·	–	–	·	·
Nn1c(SCC(=O)NCCc2ccc(F)cc2)nnc1C1CCCCC1	·	–	·	·	–	–
COc1ccc(C(=O)/C=C/c2ccc(N3CCCCC3)c([N+](=O)[O-])c2)cc1	–	–	–	100.4	–	–
CCOc1ccc(C2C=C(c3ccc(F)cc3)Nc3ncnn32)cc1 (stereo not drawn)	–	38.2	–	–	44.8	44.1
Cc1cccc(C(=O)Nc2ccnc(-c3ccncc3)n2)c1	–	–	–	–	–	–
CC(C)NC(=O)C1CCCN(S(=O)(=O)c2ccc(-n3cnnn3)cc2)C1 (stereo not drawn)	–	–	–	98	–	–
Cc1ccc(-n2c(O)c(C=Nc3ccccc3-c3n[nH]c(=S)[nH]c3=O)c3ccccc3c2=O)c(C)c1	62.8	–	–	–	–	–
CCCOc1cccc(CN2CCCCC2c2cccnc2)c1 (stereo not drawn)	–	–	–	70.1	–	–
CCN(CC)S(=O)(=O)c1ccc(NC(=O)Nc2cccc(C(F)(F)F)c2)cc1	–	–	–	101	–	–
N#CC1=C(N)C(C#N)(C#N)[C@H](c2cccnc2)[C@H]2CN(C(=O)OCc3ccccc3)CC=C12	–	–	–	–	–	–
Cc1ccc(-c2nnc(CN3CCCCC3C)o2)cc1 (stereo not drawn)	·	–	·	·	–	–
O=C(Nc1cccc(-c2csc(-c3ccccc3)n2)c1)c1cccs1	–	–	–	96	–	–
O=C1NN(c2ccccc2)C(=O)/C1=C\c1ccc(-c2cc([N+](=O)[O-])ccc2O)o1	87	·	–	–	·	·
O=C(c1cc2c(s1)CCCC2)N1CCN(Cc2ccc3c(c2)OCO3)CC1	–	–	–	–	–	–
O=c1nc(Nc2ccccc2)sc2ccc([N+](=O)[O-])cc12	54.4	–	–	–	–	–
Cc1ccc([C@@H]2CC=C(C(=O)O)[C@H](c3ccc(Cl)cc3)N2S(=O)(=O)c2ccccc2C)cc1	·	·	·	·	·	–
Cc1ccc(-n2c(O)c(C=Nc3ccccc3-c3n[nH]c(=S)[nH]c3=O)c3ccccc3c2=O)cc1C	100.6	·	–	–	·	·
O=C(O)CCCN1C(=O)/C(=C/c2ccc(-c3nc4ccccc4s3)o2)SC1=S	102.1	–	–	53.3	–	–
Oc1ccc(/C=N/NC(=S)Nc2cccnc2)c(O)c1	–	–	–	–	–	–
C=CCn1c(C)cc(C2=NNC(=Nc3ccc(C)cc3)SC2)c1C	–	–	–	–	–	–
Cc1ccc2nc(-c3ccc(N4C(=NC(=O)CCC(=O)O)SC5CS(=O)(=O)CC54)cc3)sc2c1 (stereo not drawn)	55	–	–	–	–	–
CC(=O)Nc1ccccc1NC(=O)C/C(C)=N/NC(=O)c1cccnc1	·	–	·	·	–	–
SMILES	Mcl1-Noxa inh	BCLXL inh	Bim-Mcl-1	Mcl1-Bid inh	MCL1 BIM primary	GLD-1 RNA inh
COc1cccc(C2C(C#N)=C(N)N(N(C)C)C3=C2C(=O)CC(C)(C)C3)c1OC (stereo not drawn)	·	–	·	·	–	–
O=[N+]([O-])c1ccc2sc(SCc3nc4ccccn4c3Br)nc2c1	55.6	–	–	–	–	–
CCN1CCN(C(=O)/C(=C/c2ccco2)NC(=O)c2ccccc2)CC1	·	–	·	·	–	–
O=C(Cn1ncc(Cl)c(Cl)c1=O)Nc1ccc2c(c1)OCO2	·	–	·	·	–	–
COc1ccc2[nH]c(=O)c(CN(C(=O)C3CCCO3)c3ccc(C)c(C)c3)cc2c1 (stereo not drawn)	–	–	·	100.4	–	–
Cc1ccc(S(=O)(=O)c2c(N)n(Cc3ccco3)c3nc4ccccc4nc23)cc1	–	–	–	–	–	44
O=C(Nc1ccncc1)C1CCN(S(=O)(=O)c2cccc(C(F)(F)F)c2)CC1	·	–	·	·	–	–

High-throughput results deposited in PubChem BioAssay by several laboratories.
